# In PubChem BioAssay AID1508601 (ICCB-Longwood Screening Facility, Harvard Medical School, 2020):
# Values joined by “and” are separate entries in the source; they are usually repeats but may differ in a detail not shown here. Identical values can stand only once. In all, about 5,700 compounds went through this assay and about 85 (1%) were called active. Cut-off read from the data, not from the text of the source: active = p53-positive nuclei above about 36% (passing the limit was not always enough); inactive = the rest. This excerpt belongs to a sample that is enriched for actives.
# Experiments:
# [1] = p53 stabilisation in HPV-positive human cells, imaging, p53-positive nuclei imaging, 24 h, 48 h (AID 1508601); conditions: 24/48 h
# [2] = target: Cellular tumor antigen p53 (Homo sapiens) (UniProt P04637); test: as above; conditions: 24/48 h, stronger effect = higher value
# [3] = measured here: cell number at 24 h, Library stock concentration: 80 uM
# [4] = measured here: cell number at 24 h, Library stock concentration: 400 uM
# [5] = measured here: cell number at 24 h, Library stock concentration: 2 mM
# [6] = measured here: cell number at 24 h, Library stock concentration: 3.33 mM
# [7] = measured here: cell number at 24 h, Library stock concentration: 10 mM
# [8] = measured here: cell number at 48 h, Library stock concentration: 80 uM
# [9] = measured here: cell number at 48 h, Library stock concentration: 400 uM
# [10] = measured here: cell number at 48 h, Library stock concentration: 2 mM
# [11] = measured here: cell number at 48 h, Library stock concentration: 3.33 mM
# [12] = measured here: cell number at 48 h, Library stock concentration: 10 mM
# [13] = Library stock concentration: 80 uM
# [14] = Library stock concentration: 400 uM
# [15] = Library stock concentration: 2 mM
# [16] = Library stock concentration: 3.33 mM
# [17] = Library stock concentration: 10 mM
# [18] = measured here: p53 positive nuclei at 24 h, Library stock concentration: 80 uM
# [19] = measured here: p53 positive nuclei at 24 h, Library stock concentration: 400 uM
# [20] = measured here: p53 positive nuclei at 24 h, Library stock concentration: 2 mM
# [21] = measured here: p53 positive nuclei at 24 h, Library stock concentration: 3.33 mM
# [22] = measured here: p53 positive nuclei at 24 h, Library stock concentration: 10 mM
# Cellular tumor antigen p53 (Homo sapiens), sequence (P04637 whole entry, looked up): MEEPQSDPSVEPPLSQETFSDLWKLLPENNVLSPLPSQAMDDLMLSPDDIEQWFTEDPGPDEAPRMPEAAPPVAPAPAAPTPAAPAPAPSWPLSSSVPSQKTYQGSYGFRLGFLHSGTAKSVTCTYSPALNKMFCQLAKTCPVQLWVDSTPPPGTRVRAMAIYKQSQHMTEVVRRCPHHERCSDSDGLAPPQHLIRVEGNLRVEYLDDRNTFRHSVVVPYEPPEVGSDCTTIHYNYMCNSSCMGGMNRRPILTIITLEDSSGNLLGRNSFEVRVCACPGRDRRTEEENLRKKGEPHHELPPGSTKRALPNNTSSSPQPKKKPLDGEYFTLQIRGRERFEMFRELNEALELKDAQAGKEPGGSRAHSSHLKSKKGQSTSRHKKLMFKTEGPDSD
smiles,measurement,setting,value
CC(C)CC(=O)Nc1n[nH]c2c1CN(C(=O)C1CCN(C)CC1)C2(C)C,"nuclei count, normalised",[1]; [3],90.1%
same,"nuclei count, normalised",[1]; [4],79.8%
same,"nuclei count, normalised",[1]; [5],61%
same,"nuclei count, normalised",[1]; [6],45.9%
same,"nuclei count, normalised",[1]; [7],39.3%
same,"nuclei count, normalised",[1]; [8],91.5%
same,"nuclei count, normalised",[1]; [9],71.9%
same,"nuclei count, normalised",[1]; [10],44.9%
same,"nuclei count, normalised",[1]; [11],31.6%
same,"nuclei count, normalised",[1]; [12],23.2%
same,"p53-positive nuclei, normalised",[2]; [13],-0.0742% (inactive)
same,"p53-positive nuclei, normalised",[2]; [14],0.409% (inactive)
same,"p53-positive nuclei, normalised",[2]; [15],5.57% (inactive)
same,"p53-positive nuclei, normalised",[2]; [16],45.4% (inactive)
same,"p53-positive nuclei, normalised",[2]; [17],3.79% (inactive)
same,"p53-positive nuclei, normalised",[2]; [18],-0.129%
same,"p53-positive nuclei, normalised",[2]; [19],0.453%
same,"p53-positive nuclei, normalised",[2]; [20],0.779%
same,"p53-positive nuclei, normalised",[2]; [21],13.5%
same,"p53-positive nuclei, normalised",[2]; [22],0.472%
Cc1nc(Nc2n[nH]c3c2CN(C(=O)NC(CN(C)C)c2ccccc2)C3(C)C)c2sccc2n1 (centres undefined),"nuclei count, normalised","[1]; measured here: cell number at 24 h, Library stock concentration: 46 uM",105%
same,"nuclei count, normalised",[1]; [3],95.1%
same,"nuclei count, normalised","[1]; measured here: cell number at 24 h, Library stock concentration: 278 uM",96.3%
same,"nuclei count, normalised",[1]; [4],85.6%
same,"nuclei count, normalised","[1]; measured here: cell number at 24 h, Library stock concentration: 1.67 mM",75.5%
same,"nuclei count, normalised",[1]; [5],66.2%
same,"nuclei count, normalised",[1]; [6],47.2%
same,"nuclei count, normalised",[1]; [7],45.2% and 45.1%
same,"nuclei count, normalised","[1]; measured here: cell number at 48 h, Library stock concentration: 46 uM",108%
same,"nuclei count, normalised",[1]; [8],96.4%
same,"nuclei count, normalised","[1]; measured here: cell number at 48 h, Library stock concentration: 278 uM",99.1%
same,"nuclei count, normalised",[1]; [9],92.2%
same,"nuclei count, normalised","[1]; measured here: cell number at 48 h, Library stock concentration: 1.67 mM",72.1%
same,"nuclei count, normalised",[1]; [10],63.4%
same,"nuclei count, normalised",[1]; [11],37.3%
same,"nuclei count, normalised",[1]; [12],32.4% and 35.1%
same,"p53-positive nuclei, normalised",[2]; Library stock concentration: 46 uM,-0.184% (inactive)
same,"p53-positive nuclei, normalised",[2]; [13],-0.159% (inactive)
same,"p53-positive nuclei, normalised",[2]; Library stock concentration: 278 uM,-0.101% (inactive)
same,"p53-positive nuclei, normalised",[2]; [14],-0.117% (inactive)
same,"p53-positive nuclei, normalised",[2]; Library stock concentration: 1.67 mM,0.691% (inactive)
same,"p53-positive nuclei, normalised",[2]; [15],2.71% (inactive)
same,"p53-positive nuclei, normalised",[2]; [16],69.1% (active)
same,"p53-positive nuclei, normalised",[2]; [17],18.9% (inactive) and 1.61% (inactive)
same,"p53-positive nuclei, normalised","[2]; measured here: p53 positive nuclei at 24 h, Library stock concentration: 46 uM",0.116%
same,"p53-positive nuclei, normalised",[2]; [18],-0.151%
same,"p53-positive nuclei, normalised","[2]; measured here: p53 positive nuclei at 24 h, Library stock concentration: 278 uM",-0.0682%
same,"p53-positive nuclei, normalised",[2]; [19],0.0839%
same,"p53-positive nuclei, normalised","[2]; measured here: p53 positive nuclei at 24 h, Library stock concentration: 1.67 mM",1.31%
same,"p53-positive nuclei, normalised",[2]; [20],2.05%
same,"p53-positive nuclei, normalised",[2]; [21],6.89%
same,"p53-positive nuclei, normalised",[2]; [22],1.74% and 0.752%
CCCCCOC(=O)Nc1nc(=O)n(C2OC(C)C(O)C2O)cc1F (centres undefined),"nuclei count, normalised",[1]; [6],99.3%
same,"nuclei count, normalised",[1]; [11],102%
same,"p53-positive nuclei, normalised",[2]; [16],-0.587% (inactive)
same,"p53-positive nuclei, normalised",[2]; [21],-0.329%
CCC(=O)O[C@@]1(C(=O)CCl)C(C)C[C@H]2[C@@H]3CC(F)C4=CC(=O)C=C[C@]4(C)[C@]3(F)C(O)C[C@@]21C (some centres undefined),"nuclei count, normalised",[1]; [6],104%
same,"nuclei count, normalised",[1]; [11],97.5%
same,"p53-positive nuclei, normalised",[2]; [16],-0.166% (inactive)
same,"p53-positive nuclei, normalised",[2]; [21],-0.278%
CCN(CC)Cc1ccc2cc(COC(=O)Nc3ccc(C(=O)NO)cc3)ccc2c1,"nuclei count, normalised",[1]; [6],39.9%
same,"nuclei count, normalised",[1]; [11],22.6%
same,"p53-positive nuclei, normalised",[2]; [16],95.7% (active)
same,"p53-positive nuclei, normalised",[2]; [21],67.1%
COc1ccc(Cn2ccc3ccc(C(=O)NO)cc32)cc1,"nuclei count, normalised",[1]; [3],107%
same,"nuclei count, normalised",[1]; [4],107%
same,"nuclei count, normalised",[1]; [5],105%
same,"nuclei count, normalised",[1]; [6],105%
same,"nuclei count, normalised",[1]; [7],101%
same,"nuclei count, normalised",[1]; [8],107%
same,"nuclei count, normalised",[1]; [9],99.6%
same,"nuclei count, normalised",[1]; [10],98.8%
same,"nuclei count, normalised",[1]; [11],88.9%
same,"nuclei count, normalised",[1]; [12],95.1%
same,"p53-positive nuclei, normalised",[2]; [13],-0.106% (inactive)
same,"p53-positive nuclei, normalised",[2]; [14],-0.0148% (inactive)
same,"p53-positive nuclei, normalised",[2]; [15],-0.164% (inactive)
same,"p53-positive nuclei, normalised",[2]; [16],0.097% (inactive)
same,"p53-positive nuclei, normalised",[2]; [17],-0.0788% (inactive)
same,"p53-positive nuclei, normalised",[2]; [18],-0.0424%
same,"p53-positive nuclei, normalised",[2]; [19],-0.00427%
same,"p53-positive nuclei, normalised",[2]; [20],0.00889%
same,"p53-positive nuclei, normalised",[2]; [21],-0.209%
same,"p53-positive nuclei, normalised",[2]; [22],0.0845%
CCCCN(Cc1ccc(C(=O)NO)cc1)C(=O)Nc1ccccc1,"nuclei count, normalised",[1]; [3],103%
same,"nuclei count, normalised",[1]; [4],99.5%
same,"nuclei count, normalised",[1]; [5],114%
same,"nuclei count, normalised",[1]; [6],118%
same,"nuclei count, normalised",[1]; [7],74.8%
same,"nuclei count, normalised",[1]; [8],109%
same,"nuclei count, normalised",[1]; [9],101%
same,"nuclei count, normalised",[1]; [10],99.5%
same,"nuclei count, normalised",[1]; [11],90.2%
same,"nuclei count, normalised",[1]; [12],67.8%
same,"p53-positive nuclei, normalised",[2]; [13],-0.143% (inactive)
same,"p53-positive nuclei, normalised",[2]; [14],0.163% (inactive)
same,"p53-positive nuclei, normalised",[2]; [15],0.295% (inactive)
same,"p53-positive nuclei, normalised",[2]; [16],0.281% (inactive)
same,"p53-positive nuclei, normalised",[2]; [17],5.72% (inactive)
same,"p53-positive nuclei, normalised",[2]; [18],-0.0551%
same,"p53-positive nuclei, normalised",[2]; [19],-0.12%
same,"p53-positive nuclei, normalised",[2]; [20],0.226%
same,"p53-positive nuclei, normalised",[2]; [21],0.149%
same,"p53-positive nuclei, normalised",[2]; [22],13.7%
